# Results: ChEMBL document CHEMBL1961873, “Compounds: GSK PKIS; Assays: Nanosyn kinase panel” (2012)
# Key:
# [1] = test system: Epidermal growth factor receptor (Homo sapiens), P00533 [T790M]; conditions: at 1 µM
# [2] = test system: Epidermal growth factor receptor (Homo sapiens), P00533 [L858R,T790M]; conditions: at 0.1 µM
# [3] = test system: Epidermal growth factor receptor (Homo sapiens), P00533 [L858R,T790M]; conditions: at 1 µM
# [4] = target: Ephrin type-A receptor 2 (Homo sapiens) (UniProt P29317); conditions: at 0.1 µM
# [5] = target: Ephrin type-A receptor 2 (Homo sapiens) (UniProt P29317); conditions: at 1 µM
# [6] = target: T1, Ephrin type-A receptor 3 (Homo sapiens) (UniProt P29320); conditions: at 0.1 µM
# T1 sequence (whole entry): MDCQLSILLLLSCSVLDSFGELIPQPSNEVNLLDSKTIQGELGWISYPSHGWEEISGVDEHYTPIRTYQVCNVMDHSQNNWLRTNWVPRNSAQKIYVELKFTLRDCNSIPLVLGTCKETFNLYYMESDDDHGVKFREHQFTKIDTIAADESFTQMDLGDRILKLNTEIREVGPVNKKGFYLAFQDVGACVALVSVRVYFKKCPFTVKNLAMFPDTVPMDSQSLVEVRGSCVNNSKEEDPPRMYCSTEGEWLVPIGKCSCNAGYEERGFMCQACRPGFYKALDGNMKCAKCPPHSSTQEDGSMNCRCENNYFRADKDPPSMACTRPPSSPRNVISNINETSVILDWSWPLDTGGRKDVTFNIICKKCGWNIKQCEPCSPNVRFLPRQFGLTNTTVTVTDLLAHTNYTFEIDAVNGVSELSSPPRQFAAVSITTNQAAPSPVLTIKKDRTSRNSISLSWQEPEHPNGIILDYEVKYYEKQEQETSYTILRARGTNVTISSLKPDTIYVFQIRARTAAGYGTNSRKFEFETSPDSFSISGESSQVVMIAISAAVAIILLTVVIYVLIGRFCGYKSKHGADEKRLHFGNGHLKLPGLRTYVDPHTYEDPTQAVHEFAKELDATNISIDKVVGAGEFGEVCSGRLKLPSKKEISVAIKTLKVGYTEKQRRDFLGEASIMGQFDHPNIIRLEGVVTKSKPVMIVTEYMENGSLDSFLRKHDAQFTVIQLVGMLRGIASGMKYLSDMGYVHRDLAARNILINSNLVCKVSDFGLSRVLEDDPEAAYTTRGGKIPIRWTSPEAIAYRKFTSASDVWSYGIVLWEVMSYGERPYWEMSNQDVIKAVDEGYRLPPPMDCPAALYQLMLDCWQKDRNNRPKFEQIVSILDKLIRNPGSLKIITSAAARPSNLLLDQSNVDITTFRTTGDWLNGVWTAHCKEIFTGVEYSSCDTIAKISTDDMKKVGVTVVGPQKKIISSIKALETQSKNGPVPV
# [7] = target: T1, Ephrin type-A receptor 3 (Homo sapiens); conditions: at 1 µM
# [8] = target: Ephrin type-A receptor 4 (Homo sapiens) (UniProt P54764); conditions: at 0.1 µM
# [9] = target: Ephrin type-A receptor 4 (Homo sapiens) (UniProt P54764); conditions: at 1 µM
# [10] = target: T2, Ephrin type-B receptor 2 (Homo sapiens) (UniProt P29323); conditions: at 0.1 µM
# T2 sequence (whole entry): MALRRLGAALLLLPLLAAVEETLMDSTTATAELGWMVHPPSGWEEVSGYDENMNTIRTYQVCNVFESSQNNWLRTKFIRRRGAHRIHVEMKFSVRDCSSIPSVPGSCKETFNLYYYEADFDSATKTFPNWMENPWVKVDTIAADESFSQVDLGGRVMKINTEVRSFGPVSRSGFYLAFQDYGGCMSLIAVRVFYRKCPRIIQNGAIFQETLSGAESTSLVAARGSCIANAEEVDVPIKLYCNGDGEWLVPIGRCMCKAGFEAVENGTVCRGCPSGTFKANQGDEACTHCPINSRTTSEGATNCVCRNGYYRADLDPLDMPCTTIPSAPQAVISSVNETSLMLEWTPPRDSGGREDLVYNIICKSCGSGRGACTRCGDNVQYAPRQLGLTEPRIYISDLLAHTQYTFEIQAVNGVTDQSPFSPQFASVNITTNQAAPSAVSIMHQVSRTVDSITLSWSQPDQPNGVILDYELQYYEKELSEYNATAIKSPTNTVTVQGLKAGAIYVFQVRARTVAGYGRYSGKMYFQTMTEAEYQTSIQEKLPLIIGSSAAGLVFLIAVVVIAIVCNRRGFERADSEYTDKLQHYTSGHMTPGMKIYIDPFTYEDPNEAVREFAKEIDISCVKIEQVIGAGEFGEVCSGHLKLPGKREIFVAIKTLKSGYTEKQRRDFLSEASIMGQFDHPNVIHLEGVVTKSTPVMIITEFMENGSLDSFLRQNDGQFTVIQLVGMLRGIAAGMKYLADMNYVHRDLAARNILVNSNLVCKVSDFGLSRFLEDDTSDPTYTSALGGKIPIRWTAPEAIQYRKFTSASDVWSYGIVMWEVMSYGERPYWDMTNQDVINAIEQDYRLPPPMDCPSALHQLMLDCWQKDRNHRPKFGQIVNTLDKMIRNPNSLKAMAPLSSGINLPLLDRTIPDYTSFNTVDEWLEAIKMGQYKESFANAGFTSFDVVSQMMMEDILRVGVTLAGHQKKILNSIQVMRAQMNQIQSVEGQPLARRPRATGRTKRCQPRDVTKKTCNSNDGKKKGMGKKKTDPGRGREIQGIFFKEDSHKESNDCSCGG
# [11] = target: T2, Ephrin type-B receptor 2 (Homo sapiens); conditions: at 1 µM
# [12] = target: T3, Ephrin type-B receptor 3 (Homo sapiens) (UniProt P54753); conditions: at 0.1 µM
# T3 sequence (whole entry): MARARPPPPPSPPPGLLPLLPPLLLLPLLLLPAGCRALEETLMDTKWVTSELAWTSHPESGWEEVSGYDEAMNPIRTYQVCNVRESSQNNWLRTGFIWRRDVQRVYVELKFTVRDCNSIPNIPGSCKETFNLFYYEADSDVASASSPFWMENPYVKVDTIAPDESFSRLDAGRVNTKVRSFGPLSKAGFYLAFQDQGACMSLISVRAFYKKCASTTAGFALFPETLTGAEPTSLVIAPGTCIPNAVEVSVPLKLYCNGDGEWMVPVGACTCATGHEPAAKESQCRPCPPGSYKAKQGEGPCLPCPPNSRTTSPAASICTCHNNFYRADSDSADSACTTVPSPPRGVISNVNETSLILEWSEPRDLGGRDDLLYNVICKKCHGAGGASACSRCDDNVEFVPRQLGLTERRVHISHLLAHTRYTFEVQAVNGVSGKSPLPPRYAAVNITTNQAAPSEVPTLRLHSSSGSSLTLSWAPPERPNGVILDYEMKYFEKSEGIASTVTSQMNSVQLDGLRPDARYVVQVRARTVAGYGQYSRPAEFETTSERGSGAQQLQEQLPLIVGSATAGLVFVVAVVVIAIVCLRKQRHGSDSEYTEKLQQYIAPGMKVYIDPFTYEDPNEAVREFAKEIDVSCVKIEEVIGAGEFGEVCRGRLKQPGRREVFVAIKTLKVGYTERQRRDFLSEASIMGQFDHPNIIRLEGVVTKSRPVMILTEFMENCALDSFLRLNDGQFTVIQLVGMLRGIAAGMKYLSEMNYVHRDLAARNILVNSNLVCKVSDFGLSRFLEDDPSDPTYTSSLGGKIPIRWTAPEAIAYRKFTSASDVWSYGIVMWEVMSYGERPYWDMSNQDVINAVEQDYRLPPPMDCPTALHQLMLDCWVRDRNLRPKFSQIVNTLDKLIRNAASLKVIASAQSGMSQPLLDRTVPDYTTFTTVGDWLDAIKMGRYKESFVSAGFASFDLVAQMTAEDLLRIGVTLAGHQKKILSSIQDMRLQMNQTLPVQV
# [13] = target: T3, Ephrin type-B receptor 3 (Homo sapiens); conditions: at 1 µM
# [14] = target: T4, Ephrin type-B receptor 4 (Homo sapiens) (UniProt P54760); conditions: at 0.1 µM
# T4 sequence (whole entry): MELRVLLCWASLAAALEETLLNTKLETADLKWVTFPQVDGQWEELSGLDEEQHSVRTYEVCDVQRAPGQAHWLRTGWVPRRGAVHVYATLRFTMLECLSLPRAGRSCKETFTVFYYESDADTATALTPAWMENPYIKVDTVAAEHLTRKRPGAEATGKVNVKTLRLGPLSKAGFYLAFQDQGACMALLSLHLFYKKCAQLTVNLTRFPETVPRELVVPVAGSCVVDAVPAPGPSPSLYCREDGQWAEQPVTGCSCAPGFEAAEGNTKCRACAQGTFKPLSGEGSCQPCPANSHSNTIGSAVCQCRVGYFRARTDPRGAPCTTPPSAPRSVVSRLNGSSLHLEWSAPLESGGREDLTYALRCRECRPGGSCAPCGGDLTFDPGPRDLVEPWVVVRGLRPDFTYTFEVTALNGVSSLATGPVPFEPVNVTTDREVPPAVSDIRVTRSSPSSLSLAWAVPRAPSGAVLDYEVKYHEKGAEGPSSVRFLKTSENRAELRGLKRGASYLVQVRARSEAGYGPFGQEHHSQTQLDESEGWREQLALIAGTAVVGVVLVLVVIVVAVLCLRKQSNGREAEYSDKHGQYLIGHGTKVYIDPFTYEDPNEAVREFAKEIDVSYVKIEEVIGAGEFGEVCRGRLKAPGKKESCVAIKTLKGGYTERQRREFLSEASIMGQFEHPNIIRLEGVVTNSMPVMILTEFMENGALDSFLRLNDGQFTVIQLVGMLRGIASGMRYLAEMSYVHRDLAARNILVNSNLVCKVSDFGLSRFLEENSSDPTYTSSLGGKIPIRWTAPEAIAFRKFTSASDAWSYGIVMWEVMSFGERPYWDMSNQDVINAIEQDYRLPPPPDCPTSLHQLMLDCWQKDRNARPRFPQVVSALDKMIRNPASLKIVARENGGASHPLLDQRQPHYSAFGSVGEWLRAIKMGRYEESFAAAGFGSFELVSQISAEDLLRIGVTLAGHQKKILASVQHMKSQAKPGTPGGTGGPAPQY
# [15] = target: T4, Ephrin type-B receptor 4 (Homo sapiens); conditions: at 1 µM
# [16] = target: Receptor tyrosine-protein kinase erbB-2 (Homo sapiens) (UniProt P04626); conditions: at 0.1 µM
# Sequence of Receptor tyrosine-protein kinase erbB-2 (Homo sapiens) (P04626 whole entry): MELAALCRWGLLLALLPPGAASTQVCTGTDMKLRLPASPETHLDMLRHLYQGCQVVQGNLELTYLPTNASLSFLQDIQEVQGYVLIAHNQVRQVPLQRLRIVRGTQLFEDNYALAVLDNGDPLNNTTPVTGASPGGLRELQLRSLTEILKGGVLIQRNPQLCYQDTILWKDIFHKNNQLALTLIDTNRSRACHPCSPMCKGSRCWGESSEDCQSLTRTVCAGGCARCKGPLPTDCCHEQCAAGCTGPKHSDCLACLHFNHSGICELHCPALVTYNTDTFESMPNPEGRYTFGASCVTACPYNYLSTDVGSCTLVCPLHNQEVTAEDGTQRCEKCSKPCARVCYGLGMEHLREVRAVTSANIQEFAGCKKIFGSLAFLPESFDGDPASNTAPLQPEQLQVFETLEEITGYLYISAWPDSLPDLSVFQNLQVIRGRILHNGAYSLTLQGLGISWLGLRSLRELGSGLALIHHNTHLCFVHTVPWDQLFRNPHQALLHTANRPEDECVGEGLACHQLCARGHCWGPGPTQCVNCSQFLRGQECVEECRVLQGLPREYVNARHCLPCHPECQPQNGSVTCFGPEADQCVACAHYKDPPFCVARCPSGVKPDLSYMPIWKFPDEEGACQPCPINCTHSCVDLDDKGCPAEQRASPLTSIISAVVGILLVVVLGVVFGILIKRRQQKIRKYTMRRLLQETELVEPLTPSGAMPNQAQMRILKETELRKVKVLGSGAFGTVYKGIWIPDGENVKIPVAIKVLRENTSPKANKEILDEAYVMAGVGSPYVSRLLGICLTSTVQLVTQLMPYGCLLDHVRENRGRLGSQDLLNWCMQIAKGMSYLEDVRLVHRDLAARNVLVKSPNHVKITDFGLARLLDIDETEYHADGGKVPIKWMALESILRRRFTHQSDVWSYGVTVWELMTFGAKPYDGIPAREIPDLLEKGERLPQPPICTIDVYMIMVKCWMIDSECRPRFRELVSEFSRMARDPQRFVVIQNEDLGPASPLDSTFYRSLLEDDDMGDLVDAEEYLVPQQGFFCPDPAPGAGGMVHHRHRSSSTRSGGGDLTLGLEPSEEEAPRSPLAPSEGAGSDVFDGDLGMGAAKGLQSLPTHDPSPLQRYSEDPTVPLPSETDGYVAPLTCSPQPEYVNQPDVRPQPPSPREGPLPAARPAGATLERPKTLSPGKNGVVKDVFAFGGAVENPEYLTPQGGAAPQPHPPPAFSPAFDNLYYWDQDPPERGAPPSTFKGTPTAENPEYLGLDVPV
# [17] = target: Receptor tyrosine-protein kinase erbB-2 (Homo sapiens) (UniProt P04626); conditions: at 1 µM
# [18] = target: Receptor tyrosine-protein kinase erbB-4 (Homo sapiens) (UniProt Q15303); conditions: at 0.1 µM
# [19] = target: Receptor tyrosine-protein kinase erbB-4 (Homo sapiens) (UniProt Q15303); conditions: at 1 µM
# [20] = target: Tyrosine-protein kinase Fer (Homo sapiens) (UniProt P16591); conditions: at 0.1 µM;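 note: reported figures are averaged percent inhibition of FER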
# Sequence of Tyrosine-protein kinase Fer (Homo sapiens) (P16591 whole entry, looked up): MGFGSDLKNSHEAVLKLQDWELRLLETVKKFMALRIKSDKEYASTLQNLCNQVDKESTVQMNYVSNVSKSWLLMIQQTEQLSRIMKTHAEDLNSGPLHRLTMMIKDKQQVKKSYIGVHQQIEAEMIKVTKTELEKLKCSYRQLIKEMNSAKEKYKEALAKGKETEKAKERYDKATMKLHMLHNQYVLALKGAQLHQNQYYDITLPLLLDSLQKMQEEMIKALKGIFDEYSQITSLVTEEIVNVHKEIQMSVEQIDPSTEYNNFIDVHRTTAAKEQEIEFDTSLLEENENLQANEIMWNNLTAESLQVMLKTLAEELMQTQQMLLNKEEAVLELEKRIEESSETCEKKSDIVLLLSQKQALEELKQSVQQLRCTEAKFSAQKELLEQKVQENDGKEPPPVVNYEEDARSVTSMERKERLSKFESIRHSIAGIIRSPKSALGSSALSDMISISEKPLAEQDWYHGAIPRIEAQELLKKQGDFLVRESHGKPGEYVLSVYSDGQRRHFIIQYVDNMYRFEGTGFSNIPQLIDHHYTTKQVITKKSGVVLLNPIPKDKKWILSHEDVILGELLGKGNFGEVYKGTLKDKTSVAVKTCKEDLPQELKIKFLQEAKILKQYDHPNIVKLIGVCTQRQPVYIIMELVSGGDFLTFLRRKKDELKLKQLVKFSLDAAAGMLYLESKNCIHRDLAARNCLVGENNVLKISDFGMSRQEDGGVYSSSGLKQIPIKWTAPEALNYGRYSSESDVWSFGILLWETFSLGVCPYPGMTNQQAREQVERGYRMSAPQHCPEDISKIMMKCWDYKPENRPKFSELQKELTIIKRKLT
# Sequence of Epidermal growth factor receptor (Homo sapiens), P00533 [T790M] (P00533 whole entry T790M): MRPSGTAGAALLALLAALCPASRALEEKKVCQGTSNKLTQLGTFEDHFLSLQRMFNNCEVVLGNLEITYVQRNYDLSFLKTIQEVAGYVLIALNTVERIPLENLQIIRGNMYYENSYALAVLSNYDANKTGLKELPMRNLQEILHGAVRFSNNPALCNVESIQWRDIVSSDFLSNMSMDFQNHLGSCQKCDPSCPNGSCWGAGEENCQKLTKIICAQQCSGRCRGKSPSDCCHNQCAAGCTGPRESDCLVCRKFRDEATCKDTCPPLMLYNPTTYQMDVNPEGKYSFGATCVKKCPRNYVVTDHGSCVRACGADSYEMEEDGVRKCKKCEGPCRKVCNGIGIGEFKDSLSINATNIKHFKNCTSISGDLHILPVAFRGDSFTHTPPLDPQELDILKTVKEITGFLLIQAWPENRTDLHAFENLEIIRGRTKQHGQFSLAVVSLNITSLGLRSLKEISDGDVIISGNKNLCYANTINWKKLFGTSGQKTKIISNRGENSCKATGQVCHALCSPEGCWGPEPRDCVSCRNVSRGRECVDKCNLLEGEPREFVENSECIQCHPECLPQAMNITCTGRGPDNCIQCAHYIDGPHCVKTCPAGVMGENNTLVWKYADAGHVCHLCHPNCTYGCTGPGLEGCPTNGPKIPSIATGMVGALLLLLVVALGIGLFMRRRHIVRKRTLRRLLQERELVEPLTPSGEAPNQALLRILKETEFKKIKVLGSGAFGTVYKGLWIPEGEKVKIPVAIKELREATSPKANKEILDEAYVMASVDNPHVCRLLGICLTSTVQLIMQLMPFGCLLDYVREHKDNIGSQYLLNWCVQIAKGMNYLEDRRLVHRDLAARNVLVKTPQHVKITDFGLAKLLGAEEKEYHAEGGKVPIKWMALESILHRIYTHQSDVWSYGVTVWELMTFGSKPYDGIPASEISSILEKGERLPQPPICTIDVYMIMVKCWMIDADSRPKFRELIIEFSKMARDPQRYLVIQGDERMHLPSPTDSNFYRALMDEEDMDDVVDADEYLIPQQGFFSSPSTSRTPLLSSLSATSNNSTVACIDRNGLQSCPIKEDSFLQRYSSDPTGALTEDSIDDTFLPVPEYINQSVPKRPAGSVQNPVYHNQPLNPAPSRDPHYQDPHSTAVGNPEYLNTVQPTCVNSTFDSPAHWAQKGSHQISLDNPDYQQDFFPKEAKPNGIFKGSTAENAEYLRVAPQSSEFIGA
# Sequence of Epidermal growth factor receptor (Homo sapiens), P00533 [L858R,T790M] (P00533 whole entry T790M/L858R, looked up): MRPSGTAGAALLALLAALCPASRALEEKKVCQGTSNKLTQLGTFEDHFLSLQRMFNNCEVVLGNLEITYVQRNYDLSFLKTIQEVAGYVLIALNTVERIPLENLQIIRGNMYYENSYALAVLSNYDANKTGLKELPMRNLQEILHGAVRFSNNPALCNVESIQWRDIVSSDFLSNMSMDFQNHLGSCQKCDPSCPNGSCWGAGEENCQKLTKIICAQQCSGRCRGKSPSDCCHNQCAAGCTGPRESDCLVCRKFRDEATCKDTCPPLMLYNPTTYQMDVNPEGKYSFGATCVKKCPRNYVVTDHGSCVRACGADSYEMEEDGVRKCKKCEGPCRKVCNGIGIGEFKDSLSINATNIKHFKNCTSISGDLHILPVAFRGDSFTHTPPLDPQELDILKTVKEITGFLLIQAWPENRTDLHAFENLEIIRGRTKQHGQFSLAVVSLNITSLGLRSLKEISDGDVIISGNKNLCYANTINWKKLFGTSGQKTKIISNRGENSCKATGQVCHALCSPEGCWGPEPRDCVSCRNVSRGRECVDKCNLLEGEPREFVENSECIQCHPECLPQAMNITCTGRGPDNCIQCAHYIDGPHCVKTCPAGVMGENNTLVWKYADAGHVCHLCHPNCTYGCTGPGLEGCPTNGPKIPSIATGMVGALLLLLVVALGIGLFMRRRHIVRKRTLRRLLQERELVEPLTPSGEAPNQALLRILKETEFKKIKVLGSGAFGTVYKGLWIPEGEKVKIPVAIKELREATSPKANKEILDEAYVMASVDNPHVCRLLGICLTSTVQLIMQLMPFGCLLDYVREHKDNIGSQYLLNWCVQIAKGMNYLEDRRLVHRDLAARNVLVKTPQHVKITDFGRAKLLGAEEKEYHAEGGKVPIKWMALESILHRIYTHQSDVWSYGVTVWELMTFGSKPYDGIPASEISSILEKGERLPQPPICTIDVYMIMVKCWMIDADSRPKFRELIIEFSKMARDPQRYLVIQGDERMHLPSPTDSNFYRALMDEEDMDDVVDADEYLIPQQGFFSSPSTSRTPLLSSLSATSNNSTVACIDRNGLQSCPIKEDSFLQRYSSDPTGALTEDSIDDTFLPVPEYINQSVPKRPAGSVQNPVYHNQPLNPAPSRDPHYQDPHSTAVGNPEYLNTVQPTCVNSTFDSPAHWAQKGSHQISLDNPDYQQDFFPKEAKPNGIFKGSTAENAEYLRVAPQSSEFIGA
Structure (SMILES),inhibition [1] [%],inhibition [2] [%],inhibition [3] [%],inhibition [4] [%],inhibition [5] [%],inhibition [6] [%],inhibition [7] [%],inhibition [8] [%],inhibition [9] [%],inhibition [10] [%],inhibition [11] [%],inhibition [12] [%],inhibition [13] [%],inhibition [14] [%],inhibition [15] [%],inhibition [16] [%],inhibition [17] [%],inhibition [18] [%],inhibition [19] [%],inhibition [20] [%]
NS(=O)(=O)c1cccc(N/C=C2\C(=O)Nc3ccccc32)c1,1.35,2.94,5.43,0.86,1.68,3.01,3.78,7.61,3.9,9.06,10.8,5.46,2.58,4.23,3.73,1.3,-0.02,13.3,14.6,3.91
CC1=C(C(=O)Nc2ccc3[nH]ncc3c2)C(c2ccc(F)cc2)N=C(c2ccc(C(F)(F)F)nc2)N1 (stereo not given),0.81,4.44,-0.48,-1.16,-0.31,3.49,3.54,5.75,6.21,8.47,8.11,3.81,2.31,1.15,2.78,1.68,3.01,7.98,11.7,0.93
Cc1cc(O)cc(C)c1/C=C/c1cncc(C(N)=O)c1,1.53,0.06,1.88,8.68,47.2,5.13,19.5,18.6,69.2,16.3,56.7,5.06,9.99,9.23,46.1,5.08,-0.51,12.7,14.4,2
FC(F)(F)CNc1nccc(-c2cnn3ncccc23)n1,0.02,-1.87,1.32,0.5,-1.3,3.4,4.73,5.82,7.58,5.3,4.55,4.36,3.96,0.32,1.93,4.52,3.89,13.2,14,1.02
Cc1nnc(-c2cccc(-c3ccc(C(=O)NCC4CC4)cc3)c2)o1,4.56,2.93,3.63,1.56,0.66,5.76,6.16,11.3,10.8,11.1,9.32,4.24,5.58,1.46,2.08,2.59,5.51,8.69,12.5,3.39
CC1(C)CC(n2cnc(-c3ccc(F)cc3)c2-c2ccnc(N)n2)CC(C)(C)N1,-1.34,2.59,1.85,-2.86,-2.93,-0.75,-0.11,0.35,-1.89,0.78,4.85,3.09,1.51,0.27,0.62,-1.2,-3.03,0.19,3.58,3.41
